Results taken from publication PMC7862700, “An all-to-all approach to the identification of sequence-specific readers for epigenetic DNA modifications on cytosine”.

Key:
Assay in all cases: DAPPL (digital affinity profiling via proximity ligation, sequencing); 10 mM Tris-HCl pH 7.5, 50 mM NaCl, 1 mM DTT, 4% glycerol, room temperature, 30 min; GST-TFs on glutathione beads, 16-mer random dsDNA library, 0.1% formaldehyde crosslink after washing; high values mean tight binding
Settings in all cases: protein: recombinant; tags: N-terminal GST; dsDNA, one strand shown
FLI1 = target: T1, FLI1 (Homo sapiens, UniProt Q01543 1-452)
T1 sequence: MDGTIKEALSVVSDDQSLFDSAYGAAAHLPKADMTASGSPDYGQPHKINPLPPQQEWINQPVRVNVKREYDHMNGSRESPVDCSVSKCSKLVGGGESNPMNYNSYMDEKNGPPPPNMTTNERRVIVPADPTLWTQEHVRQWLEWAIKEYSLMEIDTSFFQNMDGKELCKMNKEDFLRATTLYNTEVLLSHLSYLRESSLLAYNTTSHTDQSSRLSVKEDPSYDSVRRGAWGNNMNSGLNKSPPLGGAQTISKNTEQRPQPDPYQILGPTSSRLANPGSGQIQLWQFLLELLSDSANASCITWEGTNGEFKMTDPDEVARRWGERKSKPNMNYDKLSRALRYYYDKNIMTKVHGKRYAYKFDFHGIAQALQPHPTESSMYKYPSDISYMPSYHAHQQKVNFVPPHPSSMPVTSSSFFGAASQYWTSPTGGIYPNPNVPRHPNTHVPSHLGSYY
Outline: (§1)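 After expression in yeast as GST fusions, human transcription factors were bound to glutathione beads, DNA-barcoded and mixed with a tag-only sample. The pools were incubated with 200 nmole of a 16-mer random double-stranded DNA library in Tris/NaCl/DTT/glycerol buffer (30 min, room temperature), washed and crosslinked with 0.1% formaldehyde. Proximity ligation with BsaI/T4 ligase ran for 1 h at 37 °C, before PCR amplification and sequencing on an Illumina NextSeq500. Binding signal is a hexamer's read frequency for a factor divided by its frequency for the tag-only sample.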

ELK1 = target: T2, ELK1 (Homo sapiens, UniProt P19419 1-428)
T2 sequence: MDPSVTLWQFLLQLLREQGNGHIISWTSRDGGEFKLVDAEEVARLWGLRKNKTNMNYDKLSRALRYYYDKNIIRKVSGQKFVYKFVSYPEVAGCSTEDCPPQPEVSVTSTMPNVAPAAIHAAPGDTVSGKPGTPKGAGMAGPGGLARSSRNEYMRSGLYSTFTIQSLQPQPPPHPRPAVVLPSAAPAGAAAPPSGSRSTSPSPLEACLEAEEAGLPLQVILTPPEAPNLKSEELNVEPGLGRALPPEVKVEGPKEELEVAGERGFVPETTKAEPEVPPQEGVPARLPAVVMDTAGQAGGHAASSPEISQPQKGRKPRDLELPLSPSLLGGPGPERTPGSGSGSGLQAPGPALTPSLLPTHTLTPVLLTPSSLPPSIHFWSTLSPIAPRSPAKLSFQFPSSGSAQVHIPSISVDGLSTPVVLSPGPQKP
Outline: as §1

GABPA = target: T3, GABPA (Homo sapiens, UniProt Q06546 1-454)
T3 sequence: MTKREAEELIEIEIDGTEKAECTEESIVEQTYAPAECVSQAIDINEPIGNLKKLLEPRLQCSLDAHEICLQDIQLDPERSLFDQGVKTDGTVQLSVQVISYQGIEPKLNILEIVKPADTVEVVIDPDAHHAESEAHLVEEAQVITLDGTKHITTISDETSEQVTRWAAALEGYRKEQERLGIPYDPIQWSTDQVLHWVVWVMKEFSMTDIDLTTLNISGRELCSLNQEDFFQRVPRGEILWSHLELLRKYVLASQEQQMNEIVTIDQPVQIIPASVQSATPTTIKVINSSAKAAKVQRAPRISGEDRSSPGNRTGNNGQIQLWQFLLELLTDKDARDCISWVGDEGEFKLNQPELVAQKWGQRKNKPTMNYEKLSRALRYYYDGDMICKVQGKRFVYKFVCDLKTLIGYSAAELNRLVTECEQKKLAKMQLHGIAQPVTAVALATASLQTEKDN
Outline: as §1

ERG = target: T4, ERG (Homo sapiens, UniProt P11308 1-479)
T4 sequence: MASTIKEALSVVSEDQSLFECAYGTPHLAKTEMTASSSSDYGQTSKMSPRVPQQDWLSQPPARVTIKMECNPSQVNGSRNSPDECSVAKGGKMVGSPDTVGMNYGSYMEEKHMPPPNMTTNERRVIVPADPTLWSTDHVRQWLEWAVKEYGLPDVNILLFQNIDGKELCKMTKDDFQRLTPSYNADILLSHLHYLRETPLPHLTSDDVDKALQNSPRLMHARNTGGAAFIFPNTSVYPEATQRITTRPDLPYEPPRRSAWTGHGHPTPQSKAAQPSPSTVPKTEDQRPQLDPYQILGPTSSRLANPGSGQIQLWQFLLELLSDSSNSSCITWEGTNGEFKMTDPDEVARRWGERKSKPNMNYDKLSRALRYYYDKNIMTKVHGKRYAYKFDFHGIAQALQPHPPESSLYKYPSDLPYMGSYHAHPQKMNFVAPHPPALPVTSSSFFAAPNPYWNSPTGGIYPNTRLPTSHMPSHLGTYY
Outline: as §1

ELF1 = ELF1 (Homo sapiens, UniProt P32519 1-619)
Outline: as §1

EHF = target: T5, EHF (Homo sapiens, UniProt Q9NZC4 1-300)
T5 sequence: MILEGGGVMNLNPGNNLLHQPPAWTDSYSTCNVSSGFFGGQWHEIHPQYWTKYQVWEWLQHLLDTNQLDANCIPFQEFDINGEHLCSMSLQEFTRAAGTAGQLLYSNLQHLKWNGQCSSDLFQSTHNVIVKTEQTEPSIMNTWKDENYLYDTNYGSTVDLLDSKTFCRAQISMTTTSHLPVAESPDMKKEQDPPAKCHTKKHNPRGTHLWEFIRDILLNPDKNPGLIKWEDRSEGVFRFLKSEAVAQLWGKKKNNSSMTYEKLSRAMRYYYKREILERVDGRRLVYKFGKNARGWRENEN
Outline: as §1

SPI1 = SPI1 (Homo sapiens, UniProt P17947 1-270)
Outline: as §1

SPIB = SPIB (Homo sapiens, UniProt Q01892 1-262)
Outline: as §1

ELK3 = target: T6, ELK3 (Homo sapiens, UniProt P41970 1-407)
T6 sequence: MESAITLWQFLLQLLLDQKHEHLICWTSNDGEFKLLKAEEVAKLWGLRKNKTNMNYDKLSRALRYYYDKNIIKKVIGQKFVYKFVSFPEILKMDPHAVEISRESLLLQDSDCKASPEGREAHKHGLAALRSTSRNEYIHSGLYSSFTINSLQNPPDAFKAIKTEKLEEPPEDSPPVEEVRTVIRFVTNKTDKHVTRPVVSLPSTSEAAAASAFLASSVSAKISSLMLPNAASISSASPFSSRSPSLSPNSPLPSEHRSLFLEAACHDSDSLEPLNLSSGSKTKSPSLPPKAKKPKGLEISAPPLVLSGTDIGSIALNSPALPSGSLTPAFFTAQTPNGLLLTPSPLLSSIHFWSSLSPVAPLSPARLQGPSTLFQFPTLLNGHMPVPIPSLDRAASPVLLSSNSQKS
Outline: as §1

FEV = target: T7, FEV (Homo sapiens, UniProt Q99581 1-238)
T7 sequence: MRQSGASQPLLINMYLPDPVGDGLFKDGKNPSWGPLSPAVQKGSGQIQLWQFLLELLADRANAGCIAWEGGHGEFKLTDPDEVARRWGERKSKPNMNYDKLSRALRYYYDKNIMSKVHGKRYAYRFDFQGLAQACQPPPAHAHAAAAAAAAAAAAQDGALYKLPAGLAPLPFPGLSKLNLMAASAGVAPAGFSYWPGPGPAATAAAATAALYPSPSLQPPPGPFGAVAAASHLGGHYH
Outline: as §1

ETV5 = ETV5 (Homo sapiens, UniProt P41161 1-510)
Outline: as §1

SPIC = target: T8, SPIC (Homo sapiens, UniProt Q8N5J4 1-248)
T8 sequence: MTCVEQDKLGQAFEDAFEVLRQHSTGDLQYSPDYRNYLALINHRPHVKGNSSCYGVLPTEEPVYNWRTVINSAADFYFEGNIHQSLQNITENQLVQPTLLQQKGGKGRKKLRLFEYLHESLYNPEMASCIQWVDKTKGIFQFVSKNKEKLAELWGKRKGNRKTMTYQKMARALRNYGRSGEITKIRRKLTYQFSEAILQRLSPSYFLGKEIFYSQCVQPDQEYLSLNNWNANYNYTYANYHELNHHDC
Outline: as §1

ELF4 = ELF4 (Homo sapiens, UniProt Q99607 1-663)
Outline: as §1

ELK4 = target: T9, ELK4 (Homo sapiens, UniProt P28324-2 1-405)
T9 sequence: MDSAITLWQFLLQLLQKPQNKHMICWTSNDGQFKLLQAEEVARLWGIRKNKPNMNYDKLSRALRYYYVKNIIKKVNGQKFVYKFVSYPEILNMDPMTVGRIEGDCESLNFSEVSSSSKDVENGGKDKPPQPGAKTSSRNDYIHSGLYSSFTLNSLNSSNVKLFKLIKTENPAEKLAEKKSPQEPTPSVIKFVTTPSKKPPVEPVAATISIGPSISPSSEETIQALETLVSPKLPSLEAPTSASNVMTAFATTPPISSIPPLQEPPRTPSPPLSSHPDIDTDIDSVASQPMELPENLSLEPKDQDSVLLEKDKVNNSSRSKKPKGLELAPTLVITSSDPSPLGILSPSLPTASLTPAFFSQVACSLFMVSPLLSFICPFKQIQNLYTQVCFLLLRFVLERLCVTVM
Outline: as §1

ETV2 = target: T10, ETV2 (Homo sapiens, UniProt O00321 1-342)
T10 sequence: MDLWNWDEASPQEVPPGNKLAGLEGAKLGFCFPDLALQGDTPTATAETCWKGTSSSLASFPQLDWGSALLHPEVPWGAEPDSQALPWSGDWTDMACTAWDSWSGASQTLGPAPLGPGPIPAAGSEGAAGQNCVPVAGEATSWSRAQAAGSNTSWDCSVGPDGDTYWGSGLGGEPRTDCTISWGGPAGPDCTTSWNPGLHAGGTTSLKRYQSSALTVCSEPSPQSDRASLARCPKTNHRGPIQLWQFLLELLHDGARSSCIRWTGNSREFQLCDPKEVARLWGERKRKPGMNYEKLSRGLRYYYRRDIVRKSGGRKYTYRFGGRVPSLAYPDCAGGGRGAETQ
Outline: as §1

ELF3 = target: T11, ELF3 (Homo sapiens, UniProt P78545 1-371)
T11 sequence: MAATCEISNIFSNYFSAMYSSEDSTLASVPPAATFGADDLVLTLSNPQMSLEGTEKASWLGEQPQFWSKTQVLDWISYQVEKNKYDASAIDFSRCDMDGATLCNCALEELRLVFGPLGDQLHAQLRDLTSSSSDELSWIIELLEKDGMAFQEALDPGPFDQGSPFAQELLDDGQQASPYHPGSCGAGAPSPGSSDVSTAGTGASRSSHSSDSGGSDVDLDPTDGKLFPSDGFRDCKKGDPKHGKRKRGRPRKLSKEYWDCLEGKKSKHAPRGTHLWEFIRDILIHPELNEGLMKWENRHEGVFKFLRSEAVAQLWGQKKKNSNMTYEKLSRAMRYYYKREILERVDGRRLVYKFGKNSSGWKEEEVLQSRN
Outline: as §1

CRX = CRX (Homo sapiens, UniProt O43186 1-299)
Outline: as §1

ETV1 = ETV1 (Homo sapiens, UniProt P50549 1-477)
Outline: as §1

Chain of ELF4 (Q99607 whole entry): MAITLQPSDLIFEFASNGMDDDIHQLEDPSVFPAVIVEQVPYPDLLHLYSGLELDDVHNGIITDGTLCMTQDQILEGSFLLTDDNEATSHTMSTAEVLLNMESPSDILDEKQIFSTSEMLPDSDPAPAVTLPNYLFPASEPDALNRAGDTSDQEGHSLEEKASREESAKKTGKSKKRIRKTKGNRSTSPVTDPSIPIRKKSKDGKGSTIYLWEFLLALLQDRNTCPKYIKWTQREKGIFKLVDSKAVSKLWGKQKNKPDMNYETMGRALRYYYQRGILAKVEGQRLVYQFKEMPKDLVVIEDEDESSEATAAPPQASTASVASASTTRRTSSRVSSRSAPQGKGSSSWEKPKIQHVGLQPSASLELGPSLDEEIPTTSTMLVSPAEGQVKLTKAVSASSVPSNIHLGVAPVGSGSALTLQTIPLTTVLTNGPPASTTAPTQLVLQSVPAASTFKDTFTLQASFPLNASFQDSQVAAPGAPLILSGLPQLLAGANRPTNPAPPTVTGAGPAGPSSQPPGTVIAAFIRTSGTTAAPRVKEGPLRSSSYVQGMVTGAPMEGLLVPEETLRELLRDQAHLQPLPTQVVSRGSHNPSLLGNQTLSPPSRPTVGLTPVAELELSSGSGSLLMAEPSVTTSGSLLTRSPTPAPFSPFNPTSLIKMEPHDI
Chain of CRX (O43186 whole entry): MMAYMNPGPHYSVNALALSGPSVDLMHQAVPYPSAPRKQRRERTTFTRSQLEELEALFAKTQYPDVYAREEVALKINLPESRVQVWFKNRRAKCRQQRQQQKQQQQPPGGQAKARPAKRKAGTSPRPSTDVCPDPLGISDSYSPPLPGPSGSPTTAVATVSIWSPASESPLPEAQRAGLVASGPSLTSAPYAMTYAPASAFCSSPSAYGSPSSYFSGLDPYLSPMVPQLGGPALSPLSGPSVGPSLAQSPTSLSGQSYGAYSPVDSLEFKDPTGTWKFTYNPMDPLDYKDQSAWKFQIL
Chain of ELF1 (P32519 whole entry): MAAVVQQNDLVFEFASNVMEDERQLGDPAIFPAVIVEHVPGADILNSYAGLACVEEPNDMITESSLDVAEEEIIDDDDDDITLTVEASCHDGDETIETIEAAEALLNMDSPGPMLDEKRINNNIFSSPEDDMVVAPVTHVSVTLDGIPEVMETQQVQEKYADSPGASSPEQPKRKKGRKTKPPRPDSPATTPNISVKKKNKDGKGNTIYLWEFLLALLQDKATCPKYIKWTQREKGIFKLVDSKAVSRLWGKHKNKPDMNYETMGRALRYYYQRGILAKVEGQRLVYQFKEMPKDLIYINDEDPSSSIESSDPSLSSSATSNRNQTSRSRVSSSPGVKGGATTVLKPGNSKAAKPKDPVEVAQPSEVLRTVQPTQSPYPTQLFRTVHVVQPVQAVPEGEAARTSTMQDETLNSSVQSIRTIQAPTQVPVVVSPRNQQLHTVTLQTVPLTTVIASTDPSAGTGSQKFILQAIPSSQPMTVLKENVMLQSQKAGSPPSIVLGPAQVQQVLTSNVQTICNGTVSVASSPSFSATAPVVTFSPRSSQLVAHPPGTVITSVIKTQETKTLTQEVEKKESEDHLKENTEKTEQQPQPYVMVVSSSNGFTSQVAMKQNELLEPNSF
Chain of ETV1 (P50549 whole entry): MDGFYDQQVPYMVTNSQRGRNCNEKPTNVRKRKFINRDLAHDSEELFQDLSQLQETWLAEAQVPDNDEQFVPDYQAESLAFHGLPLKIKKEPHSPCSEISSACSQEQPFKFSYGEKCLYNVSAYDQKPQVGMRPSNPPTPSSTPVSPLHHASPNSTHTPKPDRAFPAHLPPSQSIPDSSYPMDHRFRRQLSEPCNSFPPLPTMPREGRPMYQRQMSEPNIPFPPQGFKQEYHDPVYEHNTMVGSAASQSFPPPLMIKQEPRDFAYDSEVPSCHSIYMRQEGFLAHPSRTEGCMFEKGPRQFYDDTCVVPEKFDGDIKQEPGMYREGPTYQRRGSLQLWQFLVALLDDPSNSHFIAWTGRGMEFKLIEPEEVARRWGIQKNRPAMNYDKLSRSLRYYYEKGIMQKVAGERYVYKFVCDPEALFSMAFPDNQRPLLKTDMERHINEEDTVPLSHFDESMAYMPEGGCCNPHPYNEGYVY
Chain of SPIB (Q01892 whole entry): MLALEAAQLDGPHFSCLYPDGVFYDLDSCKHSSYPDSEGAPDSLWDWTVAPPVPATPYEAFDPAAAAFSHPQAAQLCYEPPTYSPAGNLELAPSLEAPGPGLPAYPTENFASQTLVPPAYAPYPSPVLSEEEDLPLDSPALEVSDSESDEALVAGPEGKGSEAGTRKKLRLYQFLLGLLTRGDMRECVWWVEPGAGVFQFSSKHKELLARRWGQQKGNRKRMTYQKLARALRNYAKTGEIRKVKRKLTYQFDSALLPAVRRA
Chain of ETV5 (P41161 whole entry): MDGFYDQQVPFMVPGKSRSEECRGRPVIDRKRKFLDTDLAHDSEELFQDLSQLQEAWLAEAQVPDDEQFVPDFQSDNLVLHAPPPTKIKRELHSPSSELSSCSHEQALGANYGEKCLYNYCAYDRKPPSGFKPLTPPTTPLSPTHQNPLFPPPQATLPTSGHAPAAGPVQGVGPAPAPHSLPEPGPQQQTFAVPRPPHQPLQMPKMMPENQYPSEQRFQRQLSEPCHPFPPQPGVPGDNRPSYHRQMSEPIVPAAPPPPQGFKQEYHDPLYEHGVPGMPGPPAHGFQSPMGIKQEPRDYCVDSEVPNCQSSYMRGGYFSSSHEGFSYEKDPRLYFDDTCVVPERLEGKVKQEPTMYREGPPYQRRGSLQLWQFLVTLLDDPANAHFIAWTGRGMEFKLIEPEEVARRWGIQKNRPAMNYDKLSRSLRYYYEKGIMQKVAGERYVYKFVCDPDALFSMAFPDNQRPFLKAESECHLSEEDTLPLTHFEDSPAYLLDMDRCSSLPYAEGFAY

CTACGT
binding signal (FLI1): 1.29 fold enrichment (6-mer frequency, TF over GST control) | binding signal (ELK1): 1.23 fold enrichment (6-mer frequency, TF over GST control) | binding signal (GABPA): 1.18 fold enrichment (6-mer frequency, TF over GST control) | binding signal (ERG): 1.19 fold enrichment (6-mer frequency, TF over GST control) | binding signal (ELF1): 1.13 fold enrichment (6-mer frequency, TF over GST control) | binding signal (EHF): 1.25 fold enrichment (6-mer frequency, TF over GST control) | binding signal (SPI1): 1.08 fold enrichment (6-mer frequency, TF over GST control) | binding signal (SPIB): 1.27 fold enrichment (6-mer frequency, TF over GST control) | binding signal (ELK3): 1.31 fold enrichment (6-mer frequency, TF over GST control) | binding signal (FEV): 1.28 fold enrichment (6-mer frequency, TF over GST control) | binding signal (ETV5): 1.09 fold enrichment (6-mer frequency, TF over GST control) | binding signal (SPIC): 1.17 fold enrichment (6-mer frequency, TF over GST control) | binding signal (ELF4): 1.24 fold enrichment (6-mer frequency, TF over GST control) | binding signal (ELK4): 1.24 fold enrichment (6-mer frequency, TF over GST control) | binding signal (ETV2): 1.03 fold enrichment (6-mer frequency, TF over GST control) | binding signal (ELF3): 1.01 fold enrichment (6-mer frequency, TF over GST control) | binding signal (CRX): 1.01 fold enrichment (6-mer frequency, TF over GST control) | binding signal (ETV1): 1.3 fold enrichment (6-mer frequency, TF over GST control)

GGTCTA
binding signal (FLI1): 1.12 fold enrichment (6-mer frequency, TF over GST control) | binding signal (ELK1): 1.05 fold enrichment (6-mer frequency, TF over GST control) | binding signal (GABPA): 1.06 fold enrichment (6-mer frequency, TF over GST control) | binding signal (ERG): 1.08 fold enrichment (6-mer frequency, TF over GST control) | binding signal (ELF1): 1.05 fold enrichment (6-mer frequency, TF over GST control) | binding signal (EHF): 1.23 fold enrichment (6-mer frequency, TF over GST control) | binding signal (SPI1): 1.02 fold enrichment (6-mer frequency, TF over GST control) | binding signal (SPIB): 1.05 fold enrichment (6-mer frequency, TF over GST control) | binding signal (ELK3): 1.24 fold enrichment (6-mer frequency, TF over GST control) | binding signal (FEV): 1.06 fold enrichment (6-mer frequency, TF over GST control) | binding signal (ETV5): 1.11 fold enrichment (6-mer frequency, TF over GST control) | binding signal (SPIC): 1.09 fold enrichment (6-mer frequency, TF over GST control) | binding signal (ELF4): 1.11 fold enrichment (6-mer frequency, TF over GST control) | binding signal (ELK4): 1.04 fold enrichment (6-mer frequency, TF over GST control) | binding signal (ETV2): 1.06 fold enrichment (6-mer frequency, TF over GST control) | binding signal (ELF3): 1.01 fold enrichment (6-mer frequency, TF over GST control) | binding signal (CRX): 1.01 fold enrichment (6-mer frequency, TF over GST control) | binding signal (ETV1): 1.05 fold enrichment (6-mer frequency, TF over GST control)
